The other results are listed elsewhere or left out. Inconclusive results are not listed. Activity calls are given as the source filed them.
Legend:
[1] = target: Solute carrier family 12 member 5 (Homo sapiens) (UniProt Q9H2X9); experiment: KCC2 modulators in sodium-free buffer, confirmation, cell-based, HEK293 KCC2, thallium flux, secondary assay (AID 1713;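 active means thallium flux slope above the same plate's solvent-only control mean plus 3 SD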); conditions: FluoZin2 fluorescence, at 10 µM, stronger effect = higher value
[2] = PubChem AID 1714; conditions: HEK293-KCC2 + bumetanide/ouabain, thallium flux FluoZin2; at 10 µM; stronger effect = higher value;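 further: raw slope of fluorescence over initial fluorescence between 10 and 20 s after thallium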
[3] = target: Solute carrier family 12 member 5 (Homo sapiens) (UniProt Q9H2X9); experiment: KCC2 modulators without ouabain present, confirmation, cell-based, HEK293 KCC2, thallium flux, FluoZin2, secondary assay 2 (AID 1715); conditions: HEK293-KCC2, thallium flux FluoZin2 fluorescence; at 10 µM; actives lie on both sides; F/F0 rise rate, 10–20 s post-thallium;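 further: raw slope with 0.1% DMSO as baseline and bumetanide as block control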
[4] = thallium flux modulation in parental HEK cells, confirmation, counter-screen for KCC2 modulator project, cell-based, counterscreen 1 (AID 1716;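 active means thallium flux rate significantly above the same plate's solvent-only control wells, beyond their mean plus 3 SD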); conditions: HEK293 parental cells, thallium flux FluoZin2, ouabain; at 10 µM; baseline-ratio fluorescence slope, 10–20 s after thallium
[5] = target: Solute carrier family 12 member 5 (Homo sapiens) (UniProt Q9H2X9); experiment: KCC2 inhibitors and activators, ouabain retest, confirmation, HEK-KCC2 cells (AID 1717;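 active means thallium flux slope beyond 3 SD from same-plate DMSO control mean in most replicates, usually higher, sometimes lower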;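 further: slope of initial-normalized fluorescence between seconds 10 and 20 after thallium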); conditions: HEK293-KCC2, thallium flux FluoZin2 fluorescence, at 10 µM, bidirectional: low = inhibitor, high = activator
[6] = native HEK Tl+ uptake effects, second counter-screen – HEK cells, counterscreen 2, counter-screen for KCC2 modulator project, confirmation (AID 1718;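 active means thallium flux slope above the same plate's solvent-control mean plus 3 SD in both duplicate wells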;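 further: run without ouabain in cells lacking the KCC2 cotransporter; slope of fluorescence scaled to its starting value between 10 and 20 s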); conditions: HEK293 parental, thallium flux FluoZin-2 fluorescence slope; at 10 µM
[7] = inhibitors of TNFa-induced NFkB p65 translocation, primary screen, imaging, HUVEC, MLSMR starter and 10KST1 sets (AID 438;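 active means inhibition above 20% together with a positive visual image hit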;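 further: compound added about 3h40 before a 20 min TNFalpha stimulation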;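 on inhibition: signal is the nuclear over cytoplasmic p65 intensity ratio per well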); conditions: HUVEC TNFa-induced p65 nuclear translocation; cell count: measured here: nuclei count (cytotoxicity indicator), at 2.08 µM; inhibition: at 2 µM, stronger effect = higher value, 0% TNFa-plus-vehicle, 100% no-TNFa wells
[8] = inhibitors of mutant huntingtin aggregation, primary screen, imaging, exon1htt(103Q)mCFP cells, high-content imaging (AID 483;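 active means visual image review flags a hit and inhibition of aggregation exceeds 20%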;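 further: compound exposure lasted 3 days before fixation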;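 on nuclei count: percent of the per-plate median nuclei count of sample wells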); conditions: exon1htt(103Q)mCFP cell line, aggregate imaging, at 2 µM; inhibition of aggregation: stronger effect = higher value; nuclei count: measured here: cell count, toxicity
[9] = inhibitors of E-selectin induction by TNFa, primary screen, imaging, HUVEC, immunofluorescence, MLSMR starter and 10KST1 sets (AID 487;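 active means visually confirmed hit in the image check and inhibition above 20%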;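 on inhibition: signal is fraction of cell area covered by stained E-selectin grains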;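 on nuclei count: 100% = median nuclei count of all wells on the same plate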); conditions: HUVEC TNFalpha-induced E-selectin immunofluorescence imaging, at 2 µM; inhibition: stronger effect = higher value; nuclei count: measured here: cell number, toxicity
[10] = DUSP6 inhibitors restoring Erk phosphorylation by chemical complementation, primary imaging in DUSP6-transfected HeLa (AID 609;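 active means compounds giving at least 50% inhibition in the cell-based MKP-3 phosphatase rescue imaging test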;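 on inhibition: phospho-Erk level distribution per well compared with pooled transfected vehicle control wells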); conditions: HeLa MKP-3 transfected, phospho-Erk imaging KS statistic, at 10 µM, cells stimulated with TPA for 15 min
[11] = target: Dual specificity protein phosphatase 6 (Homo sapiens) (UniProt Q16828); experiment: as above; conditions: HeLa MKP-3 transfected, phospho-Erk imaging KS statistic; at 10 µM; stronger effect = higher value; cells stimulated with TPA for 15 min
[12] = target: Voltage-gated potassium channel subunit beta-2 (Rattus norvegicus) (UniProt P62483); experiment: KvBeta enzyme negative modulators, primary screen, biochemical, NADPH fluorescence (AID 622;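 active means fluorescence slope higher than the sample average by over 3 SD, cut at about -0.22 in these data, passing the limit was not always enough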;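 further: slope of raw intensity against log time taken from 70 to 1610 s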); conditions: recombinant KvBeta, 4-cyanobenzaldehyde reduction, at 10 µM, stronger effect = higher value
[13] = target: Voltage-gated potassium channel subunit beta-2 (Rattus norvegicus) (UniProt P62483); experiment: KvBeta positive modulators, primary screen, biochemical, NADPH fluorescence (AID 623;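 active means NADPH fluorescence slope more negative than the mean of all samples by about 3 SD, 99.7% confidence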;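 further: fluorescence intensity change per second fitted from 20 to 320 s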); conditions: Recombinant KvBeta, NADPH fluorescence decrease slope, 10 min; at 10 µM; stronger effect = lower value
[14] = target: Muscarinic acetylcholine receptor M4 (Homo sapiens) (UniProt P08173); experiment: compounds altering M4/GIRK thallium flux, either direction, primary screen, M4 allosteric agonist project, cell-based, HEK293 M4/GIRK, BTC-AM (AID 625;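 active means fluorescence slope after compound addition differing from the mean of all tested samples at 99.7% confidence, mostly higher but some lower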;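 further: thallium influx through GIRK channels coupled to M4 in HEK293 cells with BTC-AM dye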); conditions: at 10 µM, actives lie on both sides
[15] = inhibitors of larval lipid processing in zebrafish, primary screen, whole organism, PED6 fluorescence, gall bladder and intestine (AID 686;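 active means a full or partial loss of lipid-probe fluorescence in the fish gall bladder, intestine or both, judged by eye; inactive means no fluorescence loss, or compound toxic to the fish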;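 further: larvae 5 to 7 days old with five fish per well; signal comes from phospholipase A2 cleavage of quenched PED6 carried via bile; overnight exposure to compound and PED6 before scoring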); conditions: Zebrafish larvae PED6 lipid processing, fluorescence scoring; screened at 20 µM (by protocol)
[16] = inhibitors of Chlamydomonas gravitaxis, primary screen, whole organism, Chlamydomonas reinhardtii, WT vs cilia-less mutant, absorbance, 96-well (AID 463189;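 active means inhibition at or above 50% relative to wild type and mutant plate controls; inactive means inhibition below 50%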;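 further: 0% = wild type cc124 cells in DMSO and 100% = ciliumless bld1 mutant cells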); conditions: OD600 absorbance, 2 days, at 10 µM, stronger effect = higher value
[17] = inhibitors of Sendai virus-induced IRF3 signaling, primary screen, TLR/RLR signaling modifier project, cell-based, Sendai virus stimulus, luciferase, 10K MLSCN set (AID 602276;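 active means inhibition at or above 50% at 10 µM; inactive means inhibition below 50%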;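 further: firefly luciferase from ISG56 promoter only with Renilla not read in this screen; 0% = Sendai virus plus DMSO and 100% = medium plus DMSO without virus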); conditions: HEK293 RL24 IRF3 luciferase reporter, at 10 µM, stronger effect = higher value
[18] = inhibitors of poly I:C-induced TLR3 signaling, primary screen, cell-based, poly I:C stimulus, luciferase, 10K MLSCN set (AID 602277;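 active means inhibition of the reporter signal at or above 50%; inactive means inhibition below 50%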); conditions: HEK293-TLR3 RL24 IRF3 luciferase reporter, at 10 µM, stronger effect = higher value

Solute carrier family 12 member 5 (Homo sapiens), sequence (Q9H2X9 whole entry, looked up): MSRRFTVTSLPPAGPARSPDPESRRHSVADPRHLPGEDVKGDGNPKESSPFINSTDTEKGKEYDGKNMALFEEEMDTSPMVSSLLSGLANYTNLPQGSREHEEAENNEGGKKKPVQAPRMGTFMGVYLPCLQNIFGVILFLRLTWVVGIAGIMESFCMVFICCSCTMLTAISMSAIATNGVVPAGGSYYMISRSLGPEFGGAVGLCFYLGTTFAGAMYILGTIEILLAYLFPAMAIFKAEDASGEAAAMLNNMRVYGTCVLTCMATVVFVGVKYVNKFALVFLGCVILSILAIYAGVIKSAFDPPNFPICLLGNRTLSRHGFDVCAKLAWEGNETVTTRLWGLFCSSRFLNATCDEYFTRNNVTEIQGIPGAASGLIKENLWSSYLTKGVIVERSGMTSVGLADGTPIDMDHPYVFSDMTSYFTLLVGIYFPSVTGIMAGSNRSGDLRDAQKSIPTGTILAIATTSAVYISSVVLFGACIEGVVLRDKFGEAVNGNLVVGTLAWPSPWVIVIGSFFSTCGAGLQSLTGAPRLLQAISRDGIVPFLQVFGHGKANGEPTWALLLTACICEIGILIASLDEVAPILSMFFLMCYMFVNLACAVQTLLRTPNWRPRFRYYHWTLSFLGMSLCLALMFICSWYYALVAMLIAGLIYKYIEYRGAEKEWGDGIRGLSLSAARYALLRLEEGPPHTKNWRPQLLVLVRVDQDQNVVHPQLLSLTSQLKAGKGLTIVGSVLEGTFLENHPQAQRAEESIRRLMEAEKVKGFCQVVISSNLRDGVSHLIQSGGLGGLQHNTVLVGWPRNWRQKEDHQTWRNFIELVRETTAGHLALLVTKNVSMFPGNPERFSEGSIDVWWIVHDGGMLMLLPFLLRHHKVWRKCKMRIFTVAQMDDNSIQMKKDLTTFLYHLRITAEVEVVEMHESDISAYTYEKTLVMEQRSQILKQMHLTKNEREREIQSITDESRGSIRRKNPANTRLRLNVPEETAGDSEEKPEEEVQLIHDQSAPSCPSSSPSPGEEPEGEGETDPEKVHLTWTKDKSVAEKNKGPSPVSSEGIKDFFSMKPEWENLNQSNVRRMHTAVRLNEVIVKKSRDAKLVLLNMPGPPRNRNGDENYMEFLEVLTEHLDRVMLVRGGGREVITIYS
Voltage-gated potassium channel subunit beta-2 (Rattus norvegicus), sequence (P62483 whole entry, looked up): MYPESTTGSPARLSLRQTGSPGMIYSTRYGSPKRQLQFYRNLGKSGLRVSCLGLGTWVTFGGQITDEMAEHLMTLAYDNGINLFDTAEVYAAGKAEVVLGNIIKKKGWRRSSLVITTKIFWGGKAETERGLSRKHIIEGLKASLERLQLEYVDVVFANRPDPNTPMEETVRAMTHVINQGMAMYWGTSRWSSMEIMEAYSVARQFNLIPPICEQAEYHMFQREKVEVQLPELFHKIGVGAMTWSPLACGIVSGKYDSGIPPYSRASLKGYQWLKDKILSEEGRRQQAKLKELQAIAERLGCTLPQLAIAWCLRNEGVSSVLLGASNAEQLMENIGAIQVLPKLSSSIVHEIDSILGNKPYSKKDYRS
Dual specificity protein phosphatase 6 (Homo sapiens), sequence (Q16828 whole entry, looked up): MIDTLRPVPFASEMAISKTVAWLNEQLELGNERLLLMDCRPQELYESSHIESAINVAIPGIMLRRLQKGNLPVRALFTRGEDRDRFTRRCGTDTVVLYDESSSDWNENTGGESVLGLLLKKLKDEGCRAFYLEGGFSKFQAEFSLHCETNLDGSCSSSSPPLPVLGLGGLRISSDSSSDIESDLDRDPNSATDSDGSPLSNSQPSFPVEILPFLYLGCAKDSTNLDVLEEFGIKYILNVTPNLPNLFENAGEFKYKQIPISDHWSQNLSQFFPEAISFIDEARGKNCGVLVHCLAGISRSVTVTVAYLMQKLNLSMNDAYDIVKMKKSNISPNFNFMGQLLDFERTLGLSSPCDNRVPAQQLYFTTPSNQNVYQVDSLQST
Muscarinic acetylcholine receptor M4 (Homo sapiens), sequence (P08173 whole entry, looked up): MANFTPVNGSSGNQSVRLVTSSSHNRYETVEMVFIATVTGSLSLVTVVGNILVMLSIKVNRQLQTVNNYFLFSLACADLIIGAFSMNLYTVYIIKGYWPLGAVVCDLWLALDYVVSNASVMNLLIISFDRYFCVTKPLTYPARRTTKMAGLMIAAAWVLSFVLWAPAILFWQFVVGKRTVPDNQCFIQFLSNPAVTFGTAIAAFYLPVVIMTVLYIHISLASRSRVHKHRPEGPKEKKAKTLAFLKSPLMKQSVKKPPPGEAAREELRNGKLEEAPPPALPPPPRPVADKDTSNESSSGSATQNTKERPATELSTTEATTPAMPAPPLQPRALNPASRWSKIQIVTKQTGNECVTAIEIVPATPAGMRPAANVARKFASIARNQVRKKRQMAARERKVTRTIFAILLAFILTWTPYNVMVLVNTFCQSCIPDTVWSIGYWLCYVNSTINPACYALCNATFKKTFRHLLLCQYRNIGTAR

O=C1/C(=C\c2ccsc2)NC(=S)N1c1ccccc1
active: normalised thallium flux (F/F0 slope) [1] 0.024 | normalized thallium flux [2] 0.0414 | normalized thallium flux [3] 0.039 | thallium flux rate (normalised fluorescence) [4] 0.0238 | raw Tl+ flux slope (below DMSO = inhibition, above = activation) [5] 0.0341 | thallium flux slope [6] 0.024

COc1ccc2[nH]c(=S)cc(C)c2c1
active: normalized thallium flux [2] 0.0111 | thallium flux rate (normalised fluorescence) [4] 0.0146 | thallium flux slope [6] 0.0122
inactive: normalised thallium flux (F/F0 slope) [1] 0.00897 | normalized thallium flux [3] 0.0317 | raw Tl+ flux slope (below DMSO = inhibition, above = activation) [5] 0.0267

CC/S(CC1CC1(Cl)Cl)=N\S(=O)(=O)c1ccc(C)cc1 (stereo not given)
inactive: normalised thallium flux (F/F0 slope) [1] 0.0104 | normalized thallium flux [2] 0.00604 | normalized thallium flux [3] 0.0348 | thallium flux rate (normalised fluorescence) [4] 0.00744 | raw Tl+ flux slope (below DMSO = inhibition, above = activation) [5] 0.0213 | thallium flux slope [6] 0.0107

COc1ccc(NC(=O)c2ccccc2[N+](=O)[O-])cc1OC
inactive: normalised thallium flux (F/F0 slope) [1] 0.00704 | normalized thallium flux [2] 0.00505 | normalized thallium flux [3] 0.0299 | thallium flux rate (normalised fluorescence) [4] 0.00749 | raw Tl+ flux slope (below DMSO = inhibition, above = activation) [5] 0.0198 | thallium flux slope [6] 0.0109

S=C(NN=C1CCN(Cc2ccccc2)CC1)NC1CCCCC1
inactive: normalised thallium flux (F/F0 slope) [1] 0.0184 | normalized thallium flux [2] 0.00465 | thallium flux rate (normalised fluorescence) [4] 0.00811 | thallium flux slope [6] 0.0111
active: normalized thallium flux [3] 0.0249 | raw Tl+ flux slope (below DMSO = inhibition, above = activation) [5] 0.0155

C/C(=N\NC(=S)Nc1ccc(C)cc1)c1cc2ccccc2o1
active: normalized thallium flux [2] 0.0677 | normalized thallium flux [3] 0.0558 | thallium flux rate (normalised fluorescence) [4] 0.0375 | raw Tl+ flux slope (below DMSO = inhibition, above = activation) [5] 0.0575 | thallium flux slope [6] 0.0352
inactive: normalised thallium flux (F/F0 slope) [1] 0.00692

O=[N+]([O-])c1ccccc1/C=N/n1c(COc2ccccc2)n[nH]c1=S
active: normalized thallium flux [2] 0.0786 | thallium flux rate (normalised fluorescence) [4] 0.0168 | thallium flux slope [6] 0.0116
inactive: normalised thallium flux (F/F0 slope) [1] 0.00593 | normalized thallium flux [3] 0.0297

O=C(Cn1c(-c2ccc(Cl)cc2)noc1=O)N1CCN(c2ccccc2F)CC1
inactive: normalised thallium flux (F/F0 slope) [1] 0.00839 | normalized thallium flux [2] 0.00664 | thallium flux rate (normalised fluorescence) [4] 0.00698 | thallium flux slope [6] 0.00981
active: normalized thallium flux [3] 0.0245

CC(=O)NNC(=O)c1csc(Cc2c(Cl)sc3ccc(Cl)cc23)n1
active: normalized thallium flux [2] 0.0419 | thallium flux rate (normalised fluorescence) [4] 0.0146 | thallium flux slope [6] 0.0112
inactive: normalised thallium flux (F/F0 slope) [1] 0.00965 | normalized thallium flux [3] 0.0308

COc1ccc(C2/C=C\CN(S(=O)(=O)c3cccs3)CC(=O)N2Cc2ccc(F)cc2)cc1 (stereo not given)
inactive: normalised thallium flux (F/F0 slope) [1] 0.00741 | normalized thallium flux [2] 0.00428 | normalized thallium flux [3] 0.0313 | thallium flux rate (normalised fluorescence) [4] 0.00682 | thallium flux slope [6] 0.00998

COc1ccc(Oc2c(Cl)cnn(-c3ccccc3)c2=O)cc1
active: raw Tl+ flux slope (below DMSO = inhibition, above = activation) [5] 0.0166
inactive: normalised thallium flux (F/F0 slope) [1] 0.00949 | normalized thallium flux [2] 0.0065 | normalized thallium flux [3] 0.0314 | thallium flux rate (normalised fluorescence) [4] 0.00741 | thallium flux slope [6] 0.00996

O=C(CSC1=NCCS1)Nc1nc(-c2ccccc2)cs1
active: normalized thallium flux [3] 0.0253 | raw Tl+ flux slope (below DMSO = inhibition, above = activation) [5] 0.0163
inactive: normalised thallium flux (F/F0 slope) [1] 0.0102 | normalized thallium flux [2] 0.00549 | thallium flux rate (normalised fluorescence) [4] 0.00757 | thallium flux slope [6] 0.0115

C(=N\n1cnnc1)/c1cccnc1
581: cell count [7]
76.7%: nuclei count [8]
inactive: inhibition [7] 0.9% | inhibition of aggregation [8] 18.4% | inhibition [9] -64.9% | inhibition [11] 1.42% | fluorescence slope [12] -0.457 | NADPH fluorescence slope [13] -0.000114 | fluorescence slope [14] 0.00428 | outcome [15] | normalised thallium flux (F/F0 slope) [1] 0.0086 | normalized thallium flux [2] 0.00647 | normalized thallium flux [3] 0.0321 | thallium flux rate (normalised fluorescence) [4] 0.0072 | raw Tl+ flux slope (below DMSO = inhibition, above = activation) [5] 0.021 | thallium flux slope [6] 0.0101 | inhibition [16] 0.59% | inhibition [17] -11.4% | inhibition [18] -7.31%
-0.718: z-score ([10]; measured here: nuclear c-Myc green intensity z-score)
115%: nuclei count [9]
0.742: z-score ([10]; measured here: nuclear pErk red intensity z-score, stronger effect = higher value)
0.785: z-score ([10]; measured here: cell density z-score)

COc1cccc(-c2nc(S(=O)(=O)c3ccccc3)c(N3CCOCC3)o2)c1
inactive: normalised thallium flux (F/F0 slope) [1] 0.00627 | normalized thallium flux [2] 0.0046 | normalized thallium flux [3] 0.0314 | thallium flux rate (normalised fluorescence) [4] 0.00767 | raw Tl+ flux slope (below DMSO = inhibition, above = activation) [5] 0.0193 | thallium flux slope [6] 0.0105

c1cncc(-c2nnc3n2C2(CCCCC2)Cc2ccccc2-3)c1
inactive: normalised thallium flux (F/F0 slope) [1] 0.0161 | normalized thallium flux [2] 0.00468 | normalized thallium flux [3] 0.0275 | thallium flux rate (normalised fluorescence) [4] 0.00718 | raw Tl+ flux slope (below DMSO = inhibition, above = activation) [5] 0.0153 | thallium flux slope [6] 0.00983

Cc1cccc(NC(=S)NC(=O)c2ccc(Br)o2)c1
active: normalised thallium flux (F/F0 slope) [1] 0.0193 | normalized thallium flux [2] 0.142 | normalized thallium flux [3] 0.0972 | thallium flux rate (normalised fluorescence) [4] 0.129 | raw Tl+ flux slope (below DMSO = inhibition, above = activation) [5] 0.124 | thallium flux slope [6] 0.0866

CSc1sc(C(=O)NNC(=O)c2ccc(Cl)cc2)c2c1C=CCC2
active: normalised thallium flux (F/F0 slope) [1] 0.0166 | normalized thallium flux [2] 0.0484 | thallium flux rate (normalised fluorescence) [4] 0.0305 | raw Tl+ flux slope (below DMSO = inhibition, above = activation) [5] 0.0333 | thallium flux slope [6] 0.0136
inactive: normalized thallium flux [3] 0.0343

O=C(NNC(=S)NC(=O)c1cn(-c2ccccc2)nc1-c1ccccc1)c1ccncc1
active: normalized thallium flux [2] 0.0138 | thallium flux rate (normalised fluorescence) [4] 0.0141 | thallium flux slope [6] 0.0155
inactive: normalised thallium flux (F/F0 slope) [1] 0.00764 | normalized thallium flux [3] 0.0344

CC1CCCCN1S(=O)(=O)c1ccc(C(=O)Nc2nnc(-c3cccs3)o2)cc1 (stereo not given)
inactive: normalised thallium flux (F/F0 slope) [1] 0.0106 | normalized thallium flux [3] 0.033 | thallium flux slope [6] 0.0123
active: normalized thallium flux [2] 0.0292 | raw Tl+ flux slope (below DMSO = inhibition, above = activation) [5] 0.0294

Reference: PubChem BioAssay
